± gives the standard deviation of the averaged measurements.
How the values were obtained:
IL-6-GFP PC-9GR = assay: cell viability (CCK-8 OD) relative to DMSO control (fraction of control); higher = more viable cells; conditions: compound concentration: 10 uM; treatment time: 48 h
Procedure, shortened: (§1)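 PC-9 and PC-9GR lung cancer cells expressing lentiviral IL-6-GFP were plated at 3000 cells/well in 96-well plates and treated for 48 h with each library compound at a final 10 μM. Viability was determined by CCK-8 absorbance as a ratio of each well's optical density to the vehicle control well.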

IL-6-GFP PC-9 = assay: as above; conditions: compound concentration: 10 uM; treatment time: 48 h
Procedure, shortened: as §1

Row | Compound | cell viability (IL-6-GFP PC-9GR) | cell viability (IL-6-GFP PC-9)
1 | Cn1cc(C2=C(c3cccc(N)c3)C(=O)NC2=O)c2ccccc21 | 0.303 ± 0.31 | 0.677 ± 0.15
2 | CC(C(=O)O)c1cccc(C(=O)c2ccccc2)c1 (centres undefined) [Ketoprofen] | 1.64 ± 0.37 | 1.02 ± 0.11
3 | COc1cc2c(cc1OC)C1CC(OC(=O)C(N)C(C)C)C(CC(C)C)CN1CC2.Cc1ccc(S(=O)(=O)O)cc1.Cc1ccc(S(=O)(=O)O)cc1 (centres undefined) [Valbenazine tosylate] | 0.833 ± 0.14 | 1.01 ± 0.084
4 | O=c1c(-c2ccc(O)cc2)coc2cc(O)cc(O)c12 [Genistein] | 0.975 ± 0.05 | 0.58 ± 0.32
5 | C=C1CCC2C(C)(COC(=O)CCC(=O)O)C(OC(=O)CCC(=O)O)CCC2(C)C1/C=C/C1=CCOC1=O (centres undefined) [Dehydroandrographolide Succinate] | 0.966 ± 0.062 | 1.16 ± 0.016
6 | O=C(O)c1cc(-c2ccc(F)cc2F)ccc1O [Diflunisal] | 0.789 ± 0.23 | 1.15 ± 0.15
7 | Cc1nnc(C(C)C)n1C1CC2CCC(C1)N2CCC(NC(=O)C1CCC(F)(F)CC1)c1ccccc1 (centres undefined) [Maraviroc] | 1.3 ± 0.033 | 0.945 ± 0.17
8 | CCC(=O)OC1(C(=O)SCF)C(C)CC2C3CC(F)C4=CC(=O)C=CC4(C)C3(F)C(O)CC21C (centres undefined) [Fluticasone propionate] | 1.06 ± 0.43 | 0.821 ± 0.024
9 | OCC1OC(c2ccc(Cl)c(Cc3ccc(OC4CCOC4)cc3)c2)C(O)C(O)C1O (centres undefined) | 1.05 ± 0.13 | 0.905 ± 0.058
10 | COc1c(OC2OC(CO)C(O)C(O)C2O)cc2c(c1OC)-c1ccc(SC)c(=O)cc1C(NC(C)=O)CC2 (centres undefined) [Thiocolchicoside] | 1.18 ± 0.26 | 1.2 ± 0.12
11 | CCC(Nc1ncnc2[nH]cnc12)c1nc2cccc(F)c2c(=O)n1-c1ccccc1 (centres undefined) [Idelalisib (CAL-101, GS-1101)] | 1.27 ± 0.14 | 0.858 ± 0.15
12 | Cc1c(Cl)cccc1Nc1ccccc1C(=O)O [Tolfenamic Acid] | 1.39 ± 0.44 | 1.18 ± 0.046
13 | Nc1ncn(C2OC(CO)C(O)C2O)c(=O)n1 (centres undefined) [Azacitidine] | 1.04 ± 0.077 | 0.895 ± 0.15
14 | CCOC(=O)OC1(C(=O)OCCl)CCC2C3CCC4=CC(=O)C=CC4(C)C3C(O)CC21C (centres undefined) [Loteprednol etabonate] | 1.21 ± 0.051 | 0.944 ± 0.063
15 | O=C(O)c1cc(N=Nc2ccc(S(=O)(=O)Nc3ccccn3)cc2)ccc1O [Sulfasalazine] | 1.41 ± 0.088 | 1.22 ± 0.16
16 | CC(C)Cc1ccc(C(C)C(=O)O)cc1 (centres undefined) [Ibuprofen] | 1.32 ± 0.12 | 1.06 ± 0.19
17 | CCCCC1(COC(=O)CCC(=O)O)C(=O)N(c2ccccc2)N(c2ccccc2)C1=O [Suxibuzone] | 0.768 ± 0.21 | 1.07 ± 0.21
18 | CC(C)C(=O)Nc1ccc([N+](=O)[O-])c(C(F)(F)F)c1 [Flutamide] | 1.18 ± 0.054 | 1.2 ± 0.53
19 | O=NN(CCCl)C(=O)NCCCl [Carmustine] | 1.21 ± 0.32 | 1.26 ± 0.063
20 | Cc1c(N)c(=O)n(-c2ccccc2)n1C [4-Aminoantipyrine] | 0.98 ± 0.13 | 1.212 ± 0.0049
21 | CC(C(=O)O)c1ccc(CC2CCCC2=O)cc1 (centres undefined) [Loxoprofen] | 1.04 ± 0.028 | 1.29 ± 0.05

Row | Compound | cell viability (IL-6-GFP PC-9GR) | cell viability (IL-6-GFP PC-9)
22 | COc1c2ccoc2cc2oc(=O)ccc12 [Bergapten] | 0.902 ± 0.041 | 0.8378 ± 0.0073
23 | CCOC(=O)C(CCc1ccccc1)NC1CSC(c2cccs2)CN(CC(=O)O)C1=O (centres undefined) [Temocapril] | 0.726 ± 0.078 | 1.14 ± 0.099
24 | O=C1OC(OC(=O)c2cccnc2Nc2cccc(C(F)(F)F)c2)c2ccccc21 (centres undefined) [Talniflumate] | 1 ± 0.022 | 0.967 ± 0.02
25 | Cc1ccc(C2OC(CO)C(O)C(O)C2O)cc1Cc1ccc(-c2ccc(F)cc2)s1 (centres undefined) [Canagliflozin] | 1.14 ± 0.12 | 1.16 ± 0.15
26 | O=C(O)Cc1ccccc1Nc1c(Cl)cccc1Cl.OCCN1CCCC1 [Diclofenac Epolamine] | 1.34 ± 0.62 | 1.06 ± 0.16
27 | CC(C)(C#N)c1cc(Cn2cncn2)cc(C(C)(C)C#N)c1 [Anastrozole] | 1.15 ± 0.045 | 1.01 ± 0.078
28 | CCOc1ccc(Cc2cc(C3OC(CO)C(O)C(O)C3O)ccc2Cl)cc1 (centres undefined) [Dapagliflozin] | 1.37 ± 0.23 | 1.74 ± 0.67
29 | O=C(O)C1CSCN1 (centres undefined) [Timonacic] | 1.19 ± 0.24 | 1.01 ± 0.15
30 | COc1ccc2c(c1)c(CC(=O)OCC(=O)O)c(C)n2C(=O)c1ccc(Cl)cc1 [Acemetacin] | 1.07 ± 0.14 | 0.954 ± 0.2
31 | Cc1ccc(Nc2nccc(N(C)c3ccc4c(C)n(C)nc4c3)n2)cc1S(N)(=O)=O.Cl | 0.886 ± 0.13 | 0.532 ± 0.1
32 | Nc1nc(=O)c2c([nH]1)NCC(CNc1ccc(C(=O)NC(CCC(=O)[O-])C(=O)[O-])cc1)N2C=O.O.O.O.O.O.[Ca+2] (centres undefined) [Leucovorin Calcium Pentahydrate] | 1.25 ± 0.17 | 1.16 ± 0.28
33 | Cc1cc2c(C(N)=O)cccc2n1-c1nc2c(c(NCc3ccccc3)n1)COCC2 | 0.204 ± 0.1 | 0.261 ± 0.0057
34 | O=C1CCCC2C3CCC[N+]4([O-])CCCC(CN12)C34 (centres undefined) [Oxymatrine] | 1.47 ± 0.16 | 1.33 ± 0.068
35 | COc1cccc2c1C(=O)c1c(O)c3c(c(O)c1C2=O)CC(O)(C(=O)CO)CC3OC1CC(N)C(OC2CCCCO2)C(C)O1 (centres undefined) [Pirarubicin] | 0.33 ± 0.12 | 0.208 ± 0.13
36 | CC(C)Cn1cnc2c(N)nc3ccccc3c21 [Imiquimod] | 0.774 ± 0.57 | 1 ± 0.24
37 | CCCC1CC(C(=O)NC(C(C)O)C2OC(SC)C(O)C(O)C2O)N(C)C1.Cl (centres undefined) [Lincomycin HCl] | 1.13 ± 0.27 | 0.958 ± 0.048
38 | CCCCCCNC(=O)n1cc(F)c(=O)[nH]c1=O [Carmofur] | 0.934 ± 0.022 | 0.906 ± 0.14
39 | COc1cc(Nc2c(C#N)cnc3cc(OCCCN4CCN(C)CC4)c(OC)cc23)c(Cl)cc1Cl [Bosutinib (SKI-606)] | 0.448 ± 0.011 | 0.429 ± 0.064
40 | CC(NCc1ccc(OCc2cccc(F)c2)cc1)C(N)=O.CS(=O)(=O)O (centres undefined) [Safinamide Mesylate] | 1.27 ± 0.017 | 0.749 ± 0.14
41 | Cn1c(=O)cc(N2CCCC(N)C2)n(Cc2ccccc2C#N)c1=O (centres undefined) [Alogliptin(SYK-322)benzoate] | 0.986 ± 0.057 | 1.05 ± 0.088
42 | CC(=O)Nc1ccc(CC(=O)O)cc1 [Actarit] | 1.61 ± 0.35 | 1.15 ± 0.07

Row | Compound | cell viability (IL-6-GFP PC-9GR) | cell viability (IL-6-GFP PC-9)
43 | CC1CC2C3CCC4=CC(=O)C=CC4(C)C3(F)C(O)CC2(C)C1(O)C(=O)CO (centres undefined) [Betamethasone] | 1.24 ± 0.11 | 1.29 ± 0.29
44 | CC(=O)OC(C)C(C)C(=O)OCC12C3CC4(C)C(=CCC5C6(C)CCC(OC7OC(C(=O)[O][Na])C(OC8OC(CO)C(O)C(O)C8O)C(O)C7OC7OCC(O)C(O)C7O)C(C)(CO)C6CCC54C)C1CC(C)(C)C(O3)C2O (centres undefined) [Sodium Aescinate] | 0.632 ± 0.25 | 1 ± 0.18
45 | CC12CCC(CC1=O)C2(C)C (centres undefined) [Camphor] | 1.24 ± 0.3 | 0.786 ± 0.061
46 | CCC1/C=C(\C)CC(C)CC(OC)C2OC(O)(C(=O)C(=O)N3CCCCC3C(=O)OC(/C(C)=C/C3CCC(Cl)C(OC)C3)C(C)C(O)CC1=O)C(C)CC2OC (centres undefined) [Pimecrolimus] | 1 ± 0.18 | 1.02 ± 0.071
47 | Cc1cncc(CN2CCC(=C3c4ccc(Cl)cc4CCc4cccnc43)CC2)c1.O=C(O)/C=C/C(=O)O [Rupatadine Fumarate] | 0.996 ± 0.05 | 1.16 ± 0.17
48 | CN(C)CCOC(c1ccc(Cl)cc1)c1ccccn1.O=C(O)/C=C\C(=O)O (centres undefined) [CarbinoxaMine Maleate] | 1.2 ± 0.26 | 1.07 ± 0.066
49 | CC(C)c1nc(N(C)S(C)(=O)=O)nc(-c2ccc(F)cc2)c1/C=C/C(O)CC(O)CC(=O)O (centres undefined) [Rosuvastatin] | 1.56 ± 0.24 | 1.12 ± 0.1
50 | CN1C(C(=O)Nc2ccccn2)=C(O)c2sc(Cl)cc2S1(=O)=O [Lornoxicam] | 0.71 ± 0.3 | 1.1 ± 0.23
51 | CCC(C)(Oc1ccc(C2(c3ccc(OC(C)(CC)C(=O)O)cc3)CCCCC2)cc1)C(=O)O (centres undefined) [Clinofibrate] | 1.17 ± 0.14 | 1.23 ± 0.42
52 | CC(C)Cc1ccc(C(C)C(=O)OCc2ccccn2)cc1 (centres undefined) [Ibuprofen piconol] | 1.43 ± 0.54 | 1.17 ± 0.096
53 | CN1CCC(=C2c3ccccc3C=Cc3ccccc32)CC1.Cl [Cyproheptadine hydrochloride] | 0.784 ± 0.082 | 1.07 ± 0.17
54 | COc1ccc2cc1Oc1ccc(cc1)CC1c3cc(c(OC)cc3CCN1C)Oc1c(O)c(OC)cc3c1C(C2)N(C)CC3 (single isomer, unassigned; (+)) [(+)-Fangchinoline] | 0.731 ± 0.36 | 0.678 ± 0.23
55 | COc1cccc2c1C(=O)c1c(O)c3c(c(O)c1C2=O)CC(O)(C(=O)CO)CC3OC1CC(N)C(O)C(C)O1.Cl (centres undefined) [Epirubicin HCl] | 0.141 ± 0.14 | 0.1407 ± 0.00071
56 | CN(Cc1cnc2nc(N)nc(N)c2n1)c1ccc(C(=O)NC(CCC(=O)O)C(=O)O)cc1 (centres undefined) [Methotrexate] | 0.638 ± 0.078 | 0.54 ± 0.15
57 | Cc1nc(Nc2ncc(C(=O)Nc3c(C)cccc3Cl)s2)cc(N2CCN(CCO)CC2)n1 [Dasatinib] | 0.953 ± 0.026 | 0.206 ± 0.2
58 | Oc1ccc(/C=C/c2cc(O)cc(O)c2)cc1 [Resveratrol] | 1.38 ± 0.065 | 1.37 ± 0.064
59 | Cc1c(-c2ccc(O)cc2)n(Cc2ccc(OCCN3CCCCCC3)cc2)c2ccc(O)cc12.Cl [Bazedoxifene HCl] | 0.539 ± 0.098 | 0.51 ± 0.077
60 | CCCS(=O)(=O)Nc1ccc(F)c(C(=O)c2c[nH]c3ncc(-c4ccc(Cl)cc4)cc23)c1F [Vemurafenib (PLX4032, RG7204)] | 1.06 ± 0.1 | 1.05 ± 0.15
61 | CCCC(=O)OC1(C(=O)CCl)C(C)CC2C3CCC4=CC(=O)C=CC4(C)C3(F)C(=O)CC21C (centres undefined) [clobetasone butyrate] | 0.995 ± 0.17 | 0.99 ± 0.3
62 | C=C1CCC2C(C)(CO)C(O)CCC2(C)C1C/C=C1\C=COC1=O (centres undefined) [Dehydroandrographolide] | 1.17 ± 0.35 | 1.24 ± 0.12
